Results: PubChem BioAssay

Key:
[1] = target: Tumor necrosis factor receptor superfamily member 10B (Homo sapiens) (UniProt O14763); experiment: caspase-8 TRAIL sensitization, hit retest, confirmation, cell-based, NB7+caspase-8, with/without TRAIL, luminescence panel (AID 651596); conditions: NB7 neuroblastoma + caspase-8, TRAIL sensitization, luminescence viability, with TRAIL, mean of runs, at 10 µM, stronger effect = higher value
[2] = as above; conditions: NB7 neuroblastoma + caspase-8, without TRAIL, luminescence viability, without TRAIL, mean of runs, at 10 µM

Chain of Tumor necrosis factor receptor superfamily member 10B (Homo sapiens) (O14763 whole entry, looked up): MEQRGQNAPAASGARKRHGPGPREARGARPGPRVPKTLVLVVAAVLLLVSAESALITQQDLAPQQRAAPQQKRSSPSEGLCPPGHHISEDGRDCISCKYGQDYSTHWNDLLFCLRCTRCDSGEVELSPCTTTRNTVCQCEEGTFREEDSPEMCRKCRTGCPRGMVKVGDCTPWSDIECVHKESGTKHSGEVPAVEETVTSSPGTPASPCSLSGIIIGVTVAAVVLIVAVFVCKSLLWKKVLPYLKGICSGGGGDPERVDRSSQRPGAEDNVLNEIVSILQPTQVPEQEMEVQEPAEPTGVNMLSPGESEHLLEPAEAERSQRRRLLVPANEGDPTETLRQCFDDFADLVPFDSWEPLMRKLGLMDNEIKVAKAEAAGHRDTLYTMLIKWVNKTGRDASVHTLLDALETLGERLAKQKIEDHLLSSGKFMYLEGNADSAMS

SMILES | activity [1] [%] | activity [2] [%]
C=C1C(=O)c2sccc2C(c2ccc(OC)c(OC)c2)C1COC(C)=O (configuration not stated) | 98.2 | 99.2
CCOc1ccc(OCC(=O)N(CCC2=CCCCC2)c2c(N)n(Cc3ccccc3)c(=O)[nH]c2=O)cc1 | 48.6 | 1.7
COc1cccc(-c2noc(-c3ccc4c(c3)OCO4)n2)c1 | 65.7 | 62.5
Cc1ccccc1C(=O)N1CCN(c2ccc(NC(=O)c3ccc([N+](=O)[O-])o3)cc2)CC1 | 86 | 99.5
COc1ccc(C(=O)Nc2cccc(OC)c2)cc1 | 56.9 | 53.9
O=C(Nc1cc2ccccc2oc1=O)c1ccccc1 | 54.1 | 52
N=c1c2c(n(Cc3ccc(Cl)c(Cl)c3)c3c1CCC3)CCCC2 | 80.6 | 60.1
C#Cc1cccc(Nc2nc(NCc3ccccc3OC)nc3ccsc23)c1 | 52.1 | 37.5
CCOc1cccc2cc(-c3nnc(NCc4ccco4)s3)c(=O)oc12 | -11.9 | -7.67
COc1ccc2oc(=Nc3ccccc3)c(-c3nc4ccccc4[nH]3)cc2c1 | 52.8 | 55
O=[N+]([O-])c1ccc(N2CCN(Cc3ccccc3)CC2)c2c1no[n+]2[O-] | 99.2 | 99.1
Cc1cccc(-c2noc(-c3csc([C@@H]4C[C@H](O)[C@@H](CO)O4)n3)n2)c1 | 36.7 | 29.3
COc1ccc2nc(-c3ccccn3)ccc2c1 | 82.1 | 77.5
O=C(Nc1nc(=O)c2ccccc2s1)c1ccc(Cl)cc1 | 66.1 | 72.6
Oc1cc(NCc2ccc(F)cc2)cc2cccnc12 | 36.8 | 33.5
CN1/C(=C\C(=O)C[n+]2ccc(C(=O)c3ccccc3)cc2)C(C)(C)c2ccccc21 | 15.8 | 27.4
